Pf growth 48h: Primary qHTS for delayed death inhibitors of the malarial parasite plastid, 48 hour incubation; P. falciparum luciferase growth in erythrocytes, 48 h; Potency, µM (series often up to 28.7 µM), usual class: inhibitors; hit rate 5.9% among 310,000
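Here the parasites carry a stable luciferase gene and grow inside erythrocytes in Albumax-based RPMI medium with compound for one erythrocytic cycle. Activity is scored as loss of luminescent signal.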
HCMV antiviral: qHTS Assay for inhibitors of the human cytomegalovirus (HCMV). HFF cells, HCMV-luciferase reporter, 72 h; active compounds read low. AID 1259415, 2018. hit rate 4.5% among 410,000. activity change, negative = inhibition, % at 57.5 µM; in the data active = activity change below about -60%; inconclusive = no clear call, values can overlap the other calls; inactive = above about -39%
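Two-dose cell screen: HFF monolayers treated with compounds and infected with luciferase-expressing HCMV at 1 PFU/cell, 72 h at 37C, then lysed for luciferase measurement.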
Pf growth 96h: Primary qHTS for delayed death inhibitors of the malarial parasite plastid, 96 hour incubation; P. falciparum luciferase reporter growth, 96 h; Potency, µM (highest dose often 28.7 µM), hits mostly inhibitors; hit rate 6.9% among 320,000; AID 504834, 2011
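Luminescence readout: decreased luciferase signal marks inhibited growth of reporter-expressing P. falciparum in infected red cells (2% hematocrit, 0.05% parasitemia final), exposed to compound two generations (96 h, 37 C, 5% CO2).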
Sm TGR block: qHTS Assay for the Inhibitors of Schistosoma Mansoni Peroxiredoxins; AID 485364, 2010; Potency, µM (doses to about 114 µM), most hits filed as inhibitors; hit rate 3% among 360,000; purified TGR, DTNB reduction, TNB absorbance 405 nm; note: nearly all actives have a fitted effect of over 60% in size
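First, TGR (20 nM dispensed) and NADPH were mixed with compound. Second, a 15 min room-temperature incubation followed. Third, further NADPH and then DTNB were added to start the reaction. Finally, TNB absorbance was monitored kinetically.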
Giardia FBPA inh: qHTS Assay for Inhibitors of Fructose-1,6-bisphosphate Aldolase from Giardia Lamblia | A8B2U2 | purified Giardia FBPA | Potency, µM (highest dose often 59.6 µM), actives largely listed as inhibitors | hit rate 0.71% among 290,000 | AID 2451, 2010; note: nearly all actives have a fitted effect of over 55% in size
Target sequence (A8B2U2 whole entry, looked up): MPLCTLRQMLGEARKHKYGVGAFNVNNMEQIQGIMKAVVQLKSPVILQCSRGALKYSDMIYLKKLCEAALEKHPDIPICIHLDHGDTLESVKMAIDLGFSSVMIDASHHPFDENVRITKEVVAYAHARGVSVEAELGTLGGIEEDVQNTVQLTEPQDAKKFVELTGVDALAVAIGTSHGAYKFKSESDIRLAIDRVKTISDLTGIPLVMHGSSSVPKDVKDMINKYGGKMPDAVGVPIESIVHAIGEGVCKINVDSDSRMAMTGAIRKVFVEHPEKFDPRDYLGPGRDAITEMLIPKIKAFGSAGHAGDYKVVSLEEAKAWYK
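Giardia FBPA (40 nM reagent) was preincubated 10 min at RT with compound (up to 57.5 uM final), then substrate plus GAPDH/TPI/NAD/arsenate coupling system with diaphorase/resazurin was added; resorufin fluorescence (525/598 nm) was read after 20 min.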
Of the large screens only hits and unclear results are named; the others gave an inactive call. Compounds with a hit are over-represented: about 14% of the library has one in this group of screens. Unless noted, calls come from the whole dose curve; as a rule, active = well fitted curve in the direction sought with a large enough effect; inconclusive = small, poorly fitted or top-dose-only effect, or another doubt; inactive = no such curve, though single readings can be large; an effect the other way counts as inactive or inconclusive.

O=S(=O)(Nc1cccc2cccnc12)c1ccccc1	Pf growth 48h 3.7µM, HCMV antiviral -100.9, Giardia FBPA inh 17.7µM
CC(=O)N1c2ccc(S(=O)(=O)N3CCC(C(=O)NCc4ccc(C)cc4)CC3)cc2CC1C (centres undefined)	Pf growth 48h inconclusive, HCMV antiviral inconclusive, Pf growth 96h 12µM (no result: Giardia FBPA inh)
COC(=O)c1ccccc1NC(=O)c1noc2c1CCC2	Pf growth 48h 3.3µM, Pf growth 96h 1µM
Cn1c(N2CCN(S(=O)(=O)c3ccc(Cl)cc3)CC2)nc2ccccc21	HCMV antiviral -60.7
CCN(CC)c1ccc(/C=N/NC(=O)c2cccc(S(=O)(=O)N3CCOCC3)c2)c(O)c1	Pf growth 48h 10µM, HCMV antiviral -75, Pf growth 96h inconclusive
COc1ccc(N2C(=O)CCC(C(=O)NCc3ccccn3)C2c2ccc(OC)c(OC)c2)cc1 (centres undefined)	Pf growth 96h 4.7µM
CCCC/C(=N\O)c1c[nH]c2ccccc12	none (no result: Pf growth 96h)
Cc1ccc(-c2nc3c(Cl)cc(C(F)(F)F)cn3c2Cc2ccccc2)cc1	none (no result: Pf growth 48h, Pf growth 96h, Sm TGR block, Giardia FBPA inh)
COc1cccc2c(=O)n(CC(=O)NCCc3ccccc3)ccc12	Pf growth 48h 1.9µM, Pf growth 96h 3.3µM
COC(=O)[C@H]1[C@H](CCc2ccccc2)NC(=O)N(Cc2ccccc2)[C@@H]1C	none (no result: Pf growth 48h, Pf growth 96h, Sm TGR block)
COc1cc(OC)c2c(-c3ccccc3)cc(=O)oc2c1C(CCN1CCOCC1)c1ccc(N(C)C)cc1 (centres undefined)	none (no result: Pf growth 48h, Pf growth 96h, Sm TGR block)
O=C(CCl)N=c1sccn1Cc1cccc2ccccc12	Pf growth 48h inconclusive, HCMV antiviral -100, Pf growth 96h 1.5µM, Sm TGR block 25µM
NC(=O)CN1C(=O)C(O)(CC(=O)/C=C\C=C\c2ccccc2)c2ccccc21 (centres undefined)	HCMV antiviral -70
C#CCOCCOCCOCCNc1nc(N2CCN(C(=O)Cn3cc(CC(C)O)nn3)CC2)nc(N2CCN(C(=O)[C@H](CCCCN)n3cc(CCC(=O)O)nn3)CC2)n1 (some centres undefined)	none
COc1ccccc1N1C(=O)C2C3C=CC(CC3)C2C1=O (centres undefined)	Pf growth 48h 10µM
O=C(C[n+]1cc(-c2ccc(Cl)cc2)n2c1CCC2)Nc1nc(-c2ccccc2)cs1	Pf growth 48h inconclusive, Pf growth 96h inconclusive
NC(=O)NS(=O)(=O)c1ccc(N)cc1	none (no result: HCMV antiviral, Sm TGR block, Giardia FBPA inh)
CC(Oc1ccc(-c2ccccc2)c(F)c1)c1ccn(S(=O)(=O)c2ccc(F)cc2)n1 (centres undefined)	Pf growth 48h inconclusive, Pf growth 96h inconclusive
O=C(/C=C/c1cccc([N+](=O)[O-])c1)OCC(=O)N1CCCCC1	none (no result: Pf growth 48h, Pf growth 96h, Sm TGR block, Giardia FBPA inh)
CCOC(=O)N1CCN(C(=O)CC(C(=O)N2CCc3ccccc32)n2ccnc2)CC1 (centres undefined)	Pf growth 48h 0.0329µM
CCOC(=O)C(C)Oc1cccc2c(=O)n(CC(=O)NCc3ccc(F)cc3)ccc12 (centres undefined)	HCMV antiviral -65
O=S(=O)(c1ccc2[nH]c3c(c2c1)CCCCC3)N1CCN(c2cccc(Cl)c2)CC1	none (no result: Pf growth 48h, Pf growth 96h, Giardia FBPA inh)
CC(=O)c1cc(F)c(N2CCN(C(=O)COc3ccccc3F)CC2)cc1C	Pf growth 48h 14.7µM
CN(CC1CCN(CCc2cccc(C(F)(F)F)c2)CC1)C(=O)c1ccc(F)cc1F	Pf growth 48h inconclusive, Sm TGR block 40µM
CC1=CC(c2ccccc2)n2nc(NC(=O)CCCC(=O)O)nc2N1 (centres undefined)	Sm TGR block 20µM
COc1cc(-c2cc(C(=O)N(C)Cc3ccccc3)c3ccccc3n2)cc(OC)c1OC	Pf growth 48h 13µM, Pf growth 96h inconclusive (no result: Giardia FBPA inh)
COC(=O)Nc1ccc(S(=O)(=O)N2c3ccccc3CCC2C)cc1 (centres undefined)	Pf growth 48h 14.7µM
O=C(Nc1cnn(Cc2c(Cl)cccc2Cl)c1)c1ccc([N+](=O)[O-])cc1	Pf growth 48h inconclusive, Pf growth 96h 13µM
COCCn1c(N2CCN(c3ccccc3)CC2)nc2c1c(=O)n(C)c(=O)n2C	none
O=C1NC(=S)N/C1=C/c1cccc([N+](=O)[O-])c1O	Pf growth 48h inconclusive, Pf growth 96h 1.9µM
COc1ccc(NC(=O)N2CC3(CCN(C(=O)c4ccco4)CC3)C2)cc1	none (no result: Pf growth 48h, HCMV antiviral, Pf growth 96h, Sm TGR block)
COc1cccc(C(=O)COc2ccc(NC(=O)c3cccs3)cc2)c1	Pf growth 48h 12µM, Pf growth 96h inconclusive (no result: Giardia FBPA inh)
Cc1ccc(S(=O)(=O)N(C)/N=C/c2ccc(C(=O)O)cc2)cc1	Pf growth 96h inconclusive, Giardia FBPA inh inconclusive
COc1ccc2c(c1)c[n+](C)c1c3cc(OC)c(OC)cc3ccc21	HCMV antiviral -96 (no result: Pf growth 48h, Pf growth 96h, Sm TGR block, Giardia FBPA inh)
COc1ccc(C(CNC(=O)CNC(=O)c2cccc(Cl)c2)N2CCCC2)cc1 (centres undefined)	Pf growth 96h inconclusive (no result: Giardia FBPA inh)
CN1CCSc2ccc(C(=O)Nc3ccc(Cl)cc3)cc21	none
Cc1c(Cl)cccc1NC(=O)CN1C(=O)COc2ccc(S(=O)(=O)N3CCCCCC3)cc21	none (no result: Pf growth 48h, Pf growth 96h, Giardia FBPA inh)
CCN(CC)c1ccc(/C=N/NC(=O)CNC(=O)C2COc3ccccc3O2)c(O)c1 (centres undefined)	Pf growth 48h inconclusive, HCMV antiviral -97, Pf growth 96h inconclusive
Cc1nc(N2CCCC2)c2c(C(=O)N3CCN(c4cc(Cl)ccc4C)CC3)c(C)oc2n1	none (no result: Pf growth 48h, Pf growth 96h, Giardia FBPA inh)
COc1cccc(/C=C/C(=O)Nc2ccc3nc(N4CCN(C)CC4)cc(C)c3c2)c1OC	HCMV antiviral -105.8 (no result: Pf growth 48h, Pf growth 96h, Giardia FBPA inh)
Cc1cc(Cl)ccc1NC(=S)NCCc1ccc(Cl)cc1	Pf growth 48h inconclusive, HCMV antiviral -83, Pf growth 96h inconclusive
COc1ccc(OC)c(CCNC(=O)c2c3c(nc4ccccc24)C(=O)N(C2CCCCC2)C3)c1	none (no result: Pf growth 48h, Pf growth 96h, Giardia FBPA inh)
COc1ccc(C2C=C(c3ccccc3)Nc3nc(NC(=O)/C=C/c4ccccc4)nn32)cc1 (centres undefined)	none (no result: Pf growth 48h, Pf growth 96h, Giardia FBPA inh)
COc1ccc(NS(=O)(=O)c2cccc(NC(=O)C34CCC(CC3)C4)c2)cc1	HCMV antiviral -64, Pf growth 96h inconclusive
O=[N+]([O-])c1ccccc1Nc1cccc(F)c1	none (no result: Pf growth 48h, Pf growth 96h, Sm TGR block, Giardia FBPA inh)
Cc1ccc(C(C)C)c(OCC(=O)Nc2nc3c(s2)CCCC3)c1	HCMV antiviral -82 (no result: Pf growth 48h, Pf growth 96h, Giardia FBPA inh)
Cc1cc(C)nc(NC(=NCCc2c[nH]c3ccccc23)NC(=O)Nc2ccccc2)n1	Pf growth 48h 5.2µM, HCMV antiviral inconclusive, Pf growth 96h 4.7µM
COc1ccc(-n2nnnc2C2CCN(S(=O)(=O)c3cc(Cl)ccc3OC)CC2)cc1	HCMV antiviral -78.2 (no result: Pf growth 48h, Pf growth 96h, Giardia FBPA inh)
COc1cccc(-c2cc(C(=O)Nc3cc(C)n(Cc4ccc(Cl)cc4)n3)no2)c1	Pf growth 48h 10µM, HCMV antiviral -80
CCOc1ccc(-n2c(C)nc3cc(C(=O)NC4CCCC4)ccc32)cc1	none (no result: Pf growth 48h, Pf growth 96h, Giardia FBPA inh)
Cc1cc(Nc2ccccc2)nc(-c2ccccc2O)n1	none (no result: Pf growth 96h)
CN(C)S(=O)(=O)c1cccc(NC(=O)c2ccccc2OCc2ccc(F)cc2)c1	Pf growth 48h 12µM, Pf growth 96h inconclusive
FC(F)(F)c1ccccc1NC1=NCCCS1	HCMV antiviral -63
COc1cc(/C=N/NC(=O)C2COc3ccccc3O2)ccc1O (centres undefined)	none
CCCCOc1ccc(CC(=O)NO)cc1	Pf growth 48h 0.415µM, Pf growth 96h 0.233µM

High-throughput results as filed in PubChem.
